# Laboratory results: the supplement of paper PMC8728848
# About 410 targets per protein were measured; listed, in parts, are those with the strongest signals and a random draw of the rest.
# B1: Epa1-NP-mutant-Y228A (Candida glabrata), Q6VBJ0 (protein)
# chain: MILNPALFLNKCVCIYTTLILLLLTNGGYATSSNDISLASKDPTTFPLGCSPDITTPKKGLSMELYSYDFRKKGSYPCWDAAYLDPNYPRTGYKSHRLLAKVDGVTGNINFYYHATKGCTPQLGHLPASYNYPKPLTMTNFTMLLYGYFRPKVTGFHTFTISADDLLFVNFGAGNAFDCCRRDSSADHFGNYQAYAIWGSKTAKDELTVHLDAGVYYPIRLFYNNREADGALSFTFKTESNENTVSDFSEYFFSLDDTEEGCPGLISYDSSCASVKTSKIIGIDYHTETPNENLVPITKTIYHLGIPCTGTTTTPLCGSGFYDPLANKCVTINTSSTSSVTKTTSHTTSKEVSFHSSISSQKTLIPKSIPSPYGPIKSQSIPTEMETSSEISSSEYAFSDVISTPSHSPYTKKHSSLNSSSYTSTVIHSLTSYSISQGIFSTSLSEQNITSKSSTDKFSTATSMSNNITQSSIIISQFSTNNENYTTTSMHTSSDKISTETLNNSISTTTSILFSNSSTILKNNTTIISSDKDTHYHPVNPTIVCSTNKTEIICASITQPSISNSNNHWSSSVLKFNSTTVRSTLPSSAGSNETSINVPFSSSTESNTSTSSTSTSNSKMVRSTLPSSAGSNETSISVPFSSSTESNTSTSSTSTSNSKMVRSTLPSSAGSNETSINVPFSSSTESNTSTSSTSTSNSKTVRSTPFSSAGIIMTSLSQRNNKSASSYASSNSKCYNTADSCRKVHSTPSYLLTSSYTSEGVDYDCSLVSTKLKINDTNCVNNKHTTKSCLKTSVTTTIPTLEIKTARKSSSNTIGLHSYPTSSPNKSISSAPIIGYISSFKTIKTASPSYQTSDLTTITTITSLNNPGSTAVENTHESNDKSRKTSSNDISSKHSVIKETKDAVESSNKSHQTNTLKCSSIIIASSSHNSYESLGGTTLTLTLSKVYSPQNNDTLPFLEISEVNPSRTVLPESSKMMQYLTSTEERNKTARNTIATNIVSISTFHFEGEGNAIRMGYTQLLLMLIGIIVMNIGT
# How the values were obtained:
# Experiment in all cases: glycan array binding signal (z-score within array); higher = stronger binding
# Settings in all cases: glycan notation: IUPAC condensed, linker removed; mutation: Y228A
# [1] = target: Fuc(a1-2)Gal(b1-3)GlcNAc(b1-3)[Gal(b1-4)GlcNAc(b1-6)]Gal(b1-4)Glc
# Procedure, shortened: (§1)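 Negative Z-scores can be read as non-binding. The Z-score is calculated within each array and then averaged across arrays of one protein sequence at different concentrations or buffers and across linkers. Arrays, 3228 in all, were curated from the Consortium for Functional Glycomics database and kept only where the protein sequence was available.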
# [2] = target: Fuc(a1-2)Gal(b1-3)[Fuc(a1-4)]GlcNAc(b1-2)Man(a1-3)[Fuc(a1-2)Gal(b1-3)[Fuc(a1-4)]GlcNAc(b1-2)Man(a1-6)]Man(b1-4)GlcNAc(b1-4)[Fuc(a1-6)]GlcNAc(b1-4)[Fuc(a1-6)]GlcNAc
# Procedure, shortened: as §1
# [3] = target: Fuc(a1-2)Gal(b1-4)GlcNAc(b1-2)Man(a1-3)[Fuc(a1-2)Gal(b1-4)GlcNAc(b1-2)Man(a1-6)]Man(b1-4)GlcNAc(b1-4)GlcNAc
# Procedure, shortened: as §1
# [4] = target: Fuc(a1-2)Gal(b1-4)GlcNAc6S
# Procedure, shortened: as §1
# [5] = target: Fuc(a1-2)Gal(b1-4)[Fuc(a1-3)]GlcNAc(b1-3)GalNAc
# Procedure, shortened: as §1
# [6] = target: Fuc(a1-2)Gal6S(b1-4)Glc6S
# Procedure, shortened: as §1
# [7] = target: Fuc(a1-2)[Gal(a1-3)]Gal(b1-4)[Fuc(a1-3)]Glc
# Procedure, shortened: as §1
# [8] = target: Fuc(a1-2)[GalNAc(a1-3)]Gal(b1-3)GalNAc(a1-3)[Fuc(a1-2)]Gal(b1-4)GlcNAc
# Procedure, shortened: as §1
# [9] = target: Fuc(a1-2)[GalNAc(a1-3)]Gal(b1-3)GlcNAc(b1-3)GalNAc
# Procedure, shortened: as §1
# [10] = target: Fuc(a1-2)[GalNAc(a1-3)]Gal(b1-4)GlcNAc(b1-3)[Fuc(a1-2)[GalNAc(a1-3)]Gal(b1-4)GlcNAc(b1-6)]GalNAc
# Procedure, shortened: as §1
# [11] = target: Fuc(a1-3)[Gal(b1-4)]GlcNAc(b1-6)GalNAc
# Procedure, shortened: as §1
# [12] = target: Fuc(a1-3)[Gal(b1-4)]GlcNAc(b1-6)[Gal(b1-3)GlcNAc(b1-3)]Gal(b1-4)Glc
# Procedure, shortened: as §1
# Gal(a1-2)Gal = target: Gal(a1-2)Gal
# Procedure, shortened: as §1
# [13] = target: Gal(a1-3)Gal(b1-4)GlcNAc(b1-2)Man(a1-3)[Gal(a1-3)Gal(b1-4)GlcNAc(b1-2)Man(a1-6)]Man(b1-4)GlcNAc(b1-4)GlcNAc
# Procedure, shortened: as §1
# Gal(a1-3)GalNAc = target: Gal(a1-3)GalNAc
# Procedure, shortened: as §1
# [14] = target: Gal(a1-4)Gal(b1-4)GlcNAc(b1-2)Man(a1-3)[Gal(a1-4)Gal(b1-4)GlcNAc(b1-2)Man(a1-6)]Man(b1-4)GlcNAc(b1-4)GlcNAc
# Procedure, shortened: as §1
# Gal(b1-3)Gal = target: Gal(b1-3)Gal
# Procedure, shortened: as §1
# Gal(b1-3)Gal(b1-4)GlcNAc = target: Gal(b1-3)Gal(b1-4)GlcNAc
# Procedure, shortened: as §1
# [15] = target: Gal(b1-3)GalNAc(a1-3)[Fuc(a1-2)]Gal(b1-4)Glc
# Procedure, shortened: as §1
# [16] = target: Gal(b1-3)GlcNAc(a1-3)Gal(b1-4)GlcNAc
# Procedure, shortened: as §1
# Gal(b1-3)GlcNAc(b1-2)Man = target: Gal(b1-3)GlcNAc(b1-2)Man
# Procedure, shortened: as §1
# [17] = target: Gal(b1-3)GlcNAc(b1-2)Man(a1-3)[Gal(b1-3)GlcNAc(b1-2)Man(a1-6)]Man(b1-4)GlcNAc(b1-4)[Fuc(a1-6)]GlcNAc
# Procedure, shortened: as §1
# [18] = target: Gal(b1-3)GlcNAc(b1-2)Man(a1-3)[GlcNAc(b1-4)][Gal(b1-3)GlcNAc(b1-2)Man(a1-6)]Man(b1-4)GlcNAc(b1-4)GlcNAc
# Procedure, shortened: as §1
# [19] = target: Gal(b1-3)GlcNAc(b1-3)Gal(b1-4)GlcNAc(b1-6)[Gal(b1-3)GlcNAc(b1-3)]Gal(b1-4)Glc
# Procedure, shortened: as §1
# [20] = target: Gal(b1-3)GlcNAc(b1-6)Gal(b1-4)GlcNAc
# Procedure, shortened: as §1
# [21] = target: Gal(b1-3)GlcNAc(b1-6)GalNAc
# Procedure, shortened: as §1
# Gal(b1-3)GlcNAc6S = target: Gal(b1-3)GlcNAc6S
# Procedure, shortened: as §1
# [22] = target: Gal(b1-3)[Neu5Ac(a2-6)]GalNAc
# Procedure, shortened: as §1
# Gal(b1-4)Glc6S = target: Gal(b1-4)Glc6S
# Procedure, shortened: as §1
# [23] = target: Gal(b1-4)GlcNAc(b1-2)[Gal(b1-4)GlcNAc(b1-6)]Man(a1-6)[GlcNAc(b1-4)][Gal(b1-4)GlcNAc(b1-2)[Gal(b1-4)GlcNAc(b1-4)]Man(a1-3)]Man(b1-4)GlcNAc(b1-4)[Fuc(a1-6)]GlcNAc
# Procedure, shortened: as §1
binder,measurement,setting,value
B1,glycan array binding signal (z-score),[1],-0.261
same,glycan array binding signal (z-score),[2],-0.098
same,glycan array binding signal (z-score),[3],-0.023
same,glycan array binding signal (z-score),[4],-0.027
same,glycan array binding signal (z-score),[5],-0.103
same,glycan array binding signal (z-score),[6],-0.325
same,glycan array binding signal (z-score),[7],-0.203
same,glycan array binding signal (z-score),[8],-0.281
same,glycan array binding signal (z-score),[9],0.018
same,glycan array binding signal (z-score),[10],-0.156
same,glycan array binding signal (z-score),[11],-0.289
same,glycan array binding signal (z-score),[12],-0.025
same,glycan array binding signal (z-score),Gal(a1-2)Gal,-0.233
same,glycan array binding signal (z-score),[13],-0.232
same,glycan array binding signal (z-score),Gal(a1-3)GalNAc,-0.151
same,glycan array binding signal (z-score),[14],0.054
same,glycan array binding signal (z-score),Gal(b1-3)Gal,11.6
same,glycan array binding signal (z-score),Gal(b1-3)Gal(b1-4)GlcNAc,10.2
same,glycan array binding signal (z-score),[15],0.088
same,glycan array binding signal (z-score),[16],-0.17
same,glycan array binding signal (z-score),Gal(b1-3)GlcNAc(b1-2)Man,3.19
same,glycan array binding signal (z-score),[17],2.29
same,glycan array binding signal (z-score),[18],2.24
same,glycan array binding signal (z-score),[19],2.26
same,glycan array binding signal (z-score),[20],2.32
same,glycan array binding signal (z-score),[21],-0.142
same,glycan array binding signal (z-score),Gal(b1-3)GlcNAc6S,7.1
same,glycan array binding signal (z-score),[22],0.209
same,glycan array binding signal (z-score),Gal(b1-4)Glc6S,2.93
same,glycan array binding signal (z-score),[23],0.803
